Rows were chosen to be rich in hits. Some 6.3% of all compounds tested hit in one or more screens of this group.
tim23-1 inh = growth inhibitors of tim23-1 mutant yeast, primary screen, luminescence, uHTS | 330,000 tested, 1.3% active | inhibition, % at 20 µM | S. cerevisiae tim23-1 growth, BacTiter-Glo luminescence, 24 h | AID 463212, 2010;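 active = growth inhibition of the mutant yeast at or above 50%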;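 note: temperature-sensitive mutant grown at 25 °C; plate controls were DMSO-treated mutant yeast for no effect and medium wells lacking yeast for full effect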
MPTP inh = mitochondrial permeability transition pore inhibitors, primary screen, biochemical, isolated mouse mitochondria, absorbance; Ca2+ swelling absorbance, 30 min; inhibition, % at 10 µM; 360,000 tested, 1.4% active; AID 602449, 2012;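 active = inhibition of 50% or more, scaled per plate between neutral and stimulator controls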;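 note: 0% = DMSO wells given calcium and 100% = 1 mM EGTA wells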
Mdm2 MdmX PPI = inhibitors of human Mdm2-MdmX association, primary screen, cell-based, luminescence, split luciferase, SaOS-2, uHTS; inhibition, % at 8 µM; Protein Mdm4 (Homo sapiens) + E3 ubiquitin-protein ligase Mdm2 (Homo sapiens), …; SaOS-2 split-luciferase Mdm2/MdmX complementation; 330,000 tested, 3% active;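 active = inhibition of at least 50% at 8 µM in the primary screen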
Target sequence (O15151 whole entry, looked up): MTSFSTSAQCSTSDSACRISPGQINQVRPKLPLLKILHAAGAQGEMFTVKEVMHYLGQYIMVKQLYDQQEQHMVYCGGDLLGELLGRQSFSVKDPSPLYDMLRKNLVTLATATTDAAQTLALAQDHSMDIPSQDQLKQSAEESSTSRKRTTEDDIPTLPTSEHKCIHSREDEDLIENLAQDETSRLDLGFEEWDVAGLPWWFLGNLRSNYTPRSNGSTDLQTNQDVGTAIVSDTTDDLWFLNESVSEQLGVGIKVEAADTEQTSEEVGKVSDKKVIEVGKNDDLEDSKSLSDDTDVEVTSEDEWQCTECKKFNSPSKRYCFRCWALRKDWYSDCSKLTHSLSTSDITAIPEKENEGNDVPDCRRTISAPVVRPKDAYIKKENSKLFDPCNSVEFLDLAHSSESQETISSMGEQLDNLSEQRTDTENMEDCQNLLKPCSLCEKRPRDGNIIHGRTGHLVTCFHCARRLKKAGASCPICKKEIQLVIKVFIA
Target sequence (Q00987 whole entry, looked up): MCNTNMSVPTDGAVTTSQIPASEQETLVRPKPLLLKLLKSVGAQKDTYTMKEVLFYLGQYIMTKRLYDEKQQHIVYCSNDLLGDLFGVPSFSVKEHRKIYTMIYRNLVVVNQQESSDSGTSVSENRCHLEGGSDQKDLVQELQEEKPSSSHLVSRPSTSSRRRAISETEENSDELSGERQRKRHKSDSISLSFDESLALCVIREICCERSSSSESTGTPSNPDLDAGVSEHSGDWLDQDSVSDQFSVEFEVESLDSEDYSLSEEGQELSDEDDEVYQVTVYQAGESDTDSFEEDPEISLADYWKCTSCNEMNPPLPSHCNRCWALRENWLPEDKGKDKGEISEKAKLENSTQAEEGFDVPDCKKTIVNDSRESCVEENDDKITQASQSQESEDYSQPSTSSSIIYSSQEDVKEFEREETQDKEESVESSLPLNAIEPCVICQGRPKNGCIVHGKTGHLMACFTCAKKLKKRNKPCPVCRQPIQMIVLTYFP
TIM10 inh = growth inhibitors of isogenic TIM10 control yeast, primary screen, counter-screen for tim10-1 yeast inhibitor project, luminescence, uHTS | S. cerevisiae TIM10 strain growth, BacTiter-Glo luminescence, 24 h | inhibition, % at 10 µM | 330,000 tested, 1.4% active | AID 463195, 2010;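 active = inhibition of 40% or more at the single tested concentration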;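 note: wild-type TIM10 isogenic control strain grown at permissive 25 °C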
tim10-1 inh = growth inhibitors of tim10-1 mutant yeast, primary screen, luminescence, uHTS; inhibition, % at 20 µM; S. cerevisiae tim10-1 ts strain growth, BacTiter-Glo, 24 h; 330,000 tested, 2.2% active;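 active = inhibition of at least 40%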;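 note: mutant grown at 25 °C; 0% = DMSO wells with yeast and 100% = wells holding no yeast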
MPTP counter = fluorescence retest of MPTP screen hits in isolated mitochondria, single concentration | shares compounds with MPTP inh | 5,000 tested, 78% active | inhibition, % at 10 µM | membrane potential, Rhodamine 123 fluorescence; in the data active = inhibition above about 22%;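 note: 0% = DMSO vehicle and 100% = positive control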
MPTP abs DR = mitochondrial permeability transition pore inhibitors, dose response, biochemical, absorbance, uHTS hits. shares compounds with MPTP inh. AID 651561, 2012. isolated mitochondria swelling. IC50, µM. 780 tested, 58% active; in the data active = IC50 below about 20 µM
MPTP cs DR = fluorescent counter-screen in isolated mitochondria, dose response, counter-screen for MPTP inhibitor project, biochemical, fluorescence, uHTS hits | IC50, µM | AID 651564, 2012 | shares compounds with MPTP inh | 780 tested, 49% active | isolated mitochondria counterscreen, fluorescence read-out; in the data active = IC50 below about 80 µM
Active calls of the source: *; . = no result given; + = active, no number.

SMILES	tim23-1 inh	MPTP inh	Mdm2 MdmX PPI	TIM10 inh	tim10-1 inh	MPTP counter	others
O=C(NN=C1CCCC1)c1[nH]c2ccc(Br)cc2c1-c1ccccc1	25	.	27	9	22	.
CCOC(=O)/C(C#N)=C1/C=C(C)NC(c2ccccc2O)=N1	10	94*	47	3	24	89*
Cc1nn(C(C)(C)C)c(OC(=O)c2ccc3c(c2)OCO3)c1Sc1ccccc1	25	-1	16	29	20	.
CC1C(=O)N(Cc2cn(Cc3ccco3)nn2)CCS(=O)(=O)N1Cc1ccc(-c2ccccc2C(F)(F)F)cc1 (configuration not stated)	.	-1	.	.	.	.
CCCCn1c(NC(=O)c2ccc(Br)o2)c(S(=O)(=O)c2ccccc2)c2nc3ccccc3nc21	34	78*	20	22	26	78*
ON=C1CCCCCCCC1	.	1	.	.	.	.
CC1CCC2C(=O)N(c3ccc(Cc4ccncc4)cc3)C(=O)C2C1 (configuration not stated)	19	87*	-9	-1	27	89*
Cc1ccc(C(=O)N/N=C/c2ccc([N+](=O)[O-])s2)cc1	28	-28	22	25	21	.
O=c1cc(-c2ccc(O)cc2)oc2ccccc12	30	-2	-22	18	23	.
COc1cccc(NC(=O)CSCc2nc3sc(C)c(C)c3c(=O)[nH]2)c1	.	1	.	.	.	.
COc1ccccc1Oc1ccc2c(c1)C(=O)N(c1cccc3ncccc13)C2=O	.	96*	.	.	.	112*
COc1ccc(CNC(=S)Nc2ccc(F)c(Cl)c2)cc1	38	96*	-8	31	5	97*
CCCn1c(=S)[nH]c2cc(C(=O)N3CCc4ccccc43)ccc2c1=O	-47	60*	31	-21	9	48*
CC1=C(C(=O)N2CCOCC2)CC(CC(=O)NCC2CCCCC2)C(=O)N1Cc1ccccc1 (configuration not stated)	.	-4	.	.	.	.
Cc1ccc(NC(=O)Nc2ccc(F)cc2)cc1Cl	-10	95*	-24	16	-7	90*
COc1ccc(NC(=O)c2cc(-c3cc(C)cc(C)c3O)n[nH]2)cc1Cl	28	95*	36	26	6	63*
Cc1cc(C)c2nc(N(CCCN(C)C)C(=O)C3=COCCO3)sc2c1	14	61*	42	18	21	-16	MPTP abs DR=12*;MPTP cs DR=>80
O=C(Cc1cccc2ccccc12)NC(NC(=S)Nc1ccccc1Cl)C(Cl)(Cl)Cl (configuration not stated)	3	79*	-50	13	0	70*
CCCOc1ccc(/C=C/C(=O)Nc2ccc([N+](=O)[O-])cc2)cc1	-10	82*	-17	15	18	86*
CSC1=NSC2=NC(=O)/C(=C/c3coc4ccccc4c3=O)C(=N)N12	.	95*	.	.	.	80*
CCC(=O)Nc1nc2c(s1)COc1ccccc1-2	21	-1	-19	-11	13	.
O=C1/C(=C/c2cccnc2)SC(=S)N1Cc1ccco1	.	0	.	.	.	.
Cc1cc(C)c(C(=O)N2CCCC(Nc3ccc(F)cc3)C2)o1 (configuration not stated)	9	-1	-7	8	7	.
CC(=O)c1ccc2ccccc2c1OC(=O)c1ccncc1	.	0	.	.	.	.
O=C(CN1CCN(c2ccccn2)CC1)Nc1ccc(Cl)c(C(F)(F)F)c1	34	-2	24	3	37	.
SMILES	tim23-1 inh	MPTP inh	Mdm2 MdmX PPI	TIM10 inh	tim10-1 inh	MPTP counter	others
CC(C)CSc1nc(N)nc2c1ncn2C1OC(CO)C(O)C1O (configuration not stated)	.	-2	.	.	.	.
N#C/C(=C\c1cccc(Oc2ccc(C(F)(F)F)cc2[N+](=O)[O-])c1)c1nc2ccccc2[nH]1	15	155*	38	15	21	105*
O=C(NCCc1cn2ccccc2n1)c1cc(COc2ccc3ncccc3c2)on1	11	102*	1	4	-16	92*
COc1ccc(NS(=O)(=O)c2ccc(N3CCOCC3)c(NC(=O)C(C)C)c2)cc1	11	76*	26	-2	18	55*
Oc1ccc(-c2csc(Nc3ncccn3)n2)c(O)c1	4	0	-56	8	11	.
N#CC(C#N)=NNc1ccc([N+](=O)[O-])cc1	20	90*	26	38	-2	78*
CC(C)c1ccc(CNc2ccc3c(c2)ncn3C)cc1	5	56*	-27	16	29	58*
Cc1cc(OCC(=O)Nc2ccncc2)cc(C)c1Cl	13	94*	11	-4	-48	84*
COc1ccc(CCN(C)C(=O)Cc2ccc(-c3ccccc3)cc2)cc1OC	30	64*	14	7	9	72*
COc1ccc(C(=O)Nc2ccc(-c3cn4ccsc4n3)cc2)cc1S(=O)(=O)N1CCOCC1	-10	58*	16	-5	9	9	MPTP abs DR=>100;MPTP cs DR=>80
COc1cc(/C=C(\C#N)c2nc3ccccc3[nH]2)cc(OC)c1O	.	2	.	.	.	.
O=C(Nc1ccc2c(c1)OCCO2)C1c2ccccc2OCC(=O)N1Cc1ccco1 (configuration not stated)	.	-2	.	.	.	.
CC1(C(=O)NS(=O)(=O)c2cccs2)CCN1C(=O)Cc1ccc(Cl)cc1Cl (configuration not stated)	.	1	.	.	.	.
O=C(c1ccc(O)cc1)c1ccc(C(=O)c2ccc(O)cc2)cc1	-10	69*	-23	9	15	34*
Cc1ccc(C(=O)c2ccc(C)cc2)cc1	15	2	15	-12	6	.
CCNC(=O)C1(C)CCCN(C(=O)c2sccc2C)C1 (configuration not stated)	.	-2	.	.	.	.
Cn1c(=O)c2cc(NC(=S)NC3CCCCC3)ccc2n1Cc1ccc(Cl)cc1	.	2	.	.	.	.
O=c1c(=O)n(CCO)n(CCO)c(=O)n1CCO	.	-1	.	.	.	.
Cn1nc(C(F)(F)F)c(-c2cccc(C(F)(F)F)c2)c1NC(=O)Nc1ccc(F)cc1	-11	79*	36	12	-5	82*
Cc1csc(NC(=O)Nc2ccc(Cl)cc2)n1	-1	74*	-19	-5	3	69*
O=C(Nc1ccc(Br)cc1)C1CC(c2c(F)cccc2Cl)=NO1 (configuration not stated)	27	1	16	-28	-8	.

Bioassay records as filed in PubChem.
